From PubChem BioAssay AID1012 (Sanford-Burnham Center for Chemical Genomics, 2008) come the findings set out here.

In all, about 200,000 compounds went through this assay and about 520 (0.26%) were called active. The list comes from a sample in which actives are over-represented; it also holds similar structures and randomly drawn compounds. Unmarked numbers belong to inactive results.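 Rule for the calls: active = tissue-nonspecific alkaline phosphatase inhibition above about 50% at 20 µM in the single-dose screen (limit read from the data); inactive = the rest.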

This experiment deals with Alkaline phosphatase, tissue-nonspecific isozyme (Homo sapiens) (UniProt P05186). Kind of experiment: blockers of alkaline phosphatase TNAP activity – biochemical, luminescent, no phosphate acceptor, uHTS, primary screen (AID 1012).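 Note: 0% = DMSO negative control and 100% = EDTA positive control.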 The conditions noted are these: purified TNAP, CDP-star luminescence, 30 min; at 20 µM; hits give high values.
Alkaline phosphatase, tissue-nonspecific isozyme (Homo sapiens), sequence (P05186 whole entry, looked up): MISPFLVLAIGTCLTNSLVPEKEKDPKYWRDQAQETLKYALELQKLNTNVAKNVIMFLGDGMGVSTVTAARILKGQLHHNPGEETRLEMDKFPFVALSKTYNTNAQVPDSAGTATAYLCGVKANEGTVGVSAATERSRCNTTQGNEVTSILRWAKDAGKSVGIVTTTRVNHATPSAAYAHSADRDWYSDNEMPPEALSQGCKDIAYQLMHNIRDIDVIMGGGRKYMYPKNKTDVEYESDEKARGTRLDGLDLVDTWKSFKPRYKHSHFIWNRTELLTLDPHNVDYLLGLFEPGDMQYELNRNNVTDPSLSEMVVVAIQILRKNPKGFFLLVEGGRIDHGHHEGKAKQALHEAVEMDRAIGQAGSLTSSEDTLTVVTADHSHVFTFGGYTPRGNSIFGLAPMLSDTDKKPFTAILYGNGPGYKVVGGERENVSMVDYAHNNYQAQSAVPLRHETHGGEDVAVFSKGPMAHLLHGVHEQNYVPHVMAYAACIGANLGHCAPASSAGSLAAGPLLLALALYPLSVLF
Regarding `CCOc1ccc(/C=N/NC(=O)C(C)Sc2ccccn2)cc1OCC` (stereo unspecified), the inhibition – broadly, the change of the read-out against control, counted positive when it falls – was -5.3%.

Turning to `CCCC(=O)Nc1nnc(-c2ccccc2)o1`, the inhibition is -7.1%.

`CC1CCC(NC(=O)C2c3ccccc3C(=O)N2Cc2ccc3c(c2)OCO3)CC1` (stereo unspecified): the inhibition is -16.3%.

`COc1ccc(C(=O)Nc2cccc(S(C)(=O)=O)c2)cc1`: the inhibition is -11%.

Take `O=C(c1ccc(OC2CCN(Cc3ccccn3)CC2)cc1)N1CCCCCC1`: the inhibition was -6%.

Take `O=Cc1ccc(Oc2cccc(C(F)(F)F)c2)nc1`: the inhibition was -8.3%.

Regarding `COc1ccc(Cc2n[nH]c(=S)n2NC(=O)Nc2ccc(C)cc2)cc1`, the inhibition is -16.9%.

Turning to `CC(C)c1ccc(Nc2nnc(SCC(=O)c3nnc(-c4ccccc4)o3)s2)cc1`, the inhibition is -1.3%.

Turning to `CC(C)Cc1nn2c(=O)cc(O)nc2s1`, the inhibition was -13.8%.

As to `CC(NC(=O)C(=O)NN=C1CCC(C(C)(C)C)CC1)c1ccccc1` (stereo unspecified), the inhibition is -15%.

For `Cc1ccc(CN2CCN(Cc3cn(C)nc3-c3ccccc3)CC2CCO)o1` (stereo unspecified), the inhibition was -8.9%.

For the molecule `Cc1ccc(NC(=O)c2sccc2C)cc1[N+](=O)[O-]`, the inhibition is -4.3%.

In the case of `Clc1ccc(-c2ncc3ccccn23)c(Cl)c1`, the inhibition is -7.2%.

In the case of `N=c1c2c3c(sc2ncn1N)CCCC3`, the inhibition was -4.9%.

Turning to `COC(=O)/C(=C1\Oc2ccc(C(C)(C)C)cc2S1)C(F)(F)F`, the inhibition is 0.6%.

In the case of `CC(C)CNC(=S)Nc1ccc(F)cc1`, the inhibition was -5.6%.

Turning to `O=C(CSc1nnc(C2CC2)n1Cc1ccccc1)Nc1cccnc1Cl`, the inhibition was -1.5%.

As for `Cc1n[nH]c(C)c1S(=O)(=O)N1CCCC(C(=O)NCC2COc3ccccc3O2)C1` (stereo unspecified), the inhibition was 51.6% (active).

Turning to `CC(C)(C)C1CCC(OC(=O)CCC(=O)Nc2ccccc2)CC1` (stereo unspecified), the inhibition is -5.1%.

Consider `CN(c1ccccc1)S(=O)(=O)c1ccc(Cl)c(C(=O)OCC(N)=O)c1`, for which the inhibition is -4.4%.

For the molecule `CCOCCCN(C(=O)Cn1nnc(-c2ccc(OC)c(OC)c2)n1)C(CC)C(=O)NC1CCCC1` (stereo unspecified), the inhibition is -11.1%.

As to `Cc1cc(=O)oc(C)c1C(=O)NCCN(C)Cc1ccccc1`, the inhibition was -6.1%.

Regarding `Clc1ccc(-c2cc(C3CCNCC3)[nH]n2)c(Cl)c1`, the inhibition is 80.1% (active).

As to `COc1ccc(-n2c(SC)nc(O)cc2=O)cc1`, the inhibition is -11.9%.

`COC1=CCC2([N+](=O)[O-])CN(CC(=O)O)CC1([N+](=O)[O-])C2` (stereo unspecified): the inhibition was -11.9%.

In the case of `CCOc1ccccc1N1CCN(C(=O)COc2ccc3c(C)cc(=O)oc3c2)CC1`, the inhibition is -11%.

Turning to `CC(=O)N1C(C)c2ccccc2C(C)(C)CC12CCCCC2` (stereo unspecified), the inhibition is 2.5%.

As to `COc1ccc(Cl)cc1NC(=O)[C@@H]1CCCN1C(=O)c1cccs1`, the inhibition is -0.4%.

For the molecule `O=C(/C=C/c1ccc(F)cc1)Nc1cccc(S(=O)(=O)Nc2cccc(C(F)(F)F)c2)c1`, the inhibition was -9.4%.

As for `c1ccc2c(NC3C4CC5CC(C4)CC3C5)nc(N3CCOCC3)nc2c1` (stereo unspecified), the inhibition was -15.9%.

For `COc1cccc(NC(=O)CS(=O)(=O)c2cn(CC(=O)N3CCOCC3)c3ccccc23)c1`, the inhibition was -14.3%.

On to `CCOc1cc(/C=C(/C#N)c2ccc(Cl)cc2)cc(Cl)c1OCC(=O)O`, for which the inhibition was -8.1%.

Consider `O=C(Cn1c2[n+](c3ccc(C(F)(F)F)cc31)CCCCC2)Nc1c(F)cccc1F`, for which the inhibition was -6.3%.

For `CC(C)(C)C(=O)N1CCC[C@@]1(CO)C(=O)O`, the inhibition was -10.8%.

Take `COc1ccc(NC(=O)c2cc3nc(-c4ccccc4)cc(C)n3n2)cc1OC`: the inhibition is -14.7%.

For the molecule `CC1CN(/C=C/C(=O)C(F)(F)F)CC(C)O1` (stereo unspecified), the inhibition is -8.2%.

Consider `CCc1[nH]nc(C(=O)N2CCCC(CNS(=O)(=O)c3cccs3)C2)c1C` (stereo unspecified), for which the inhibition is 61.5% (active).

With `CC1Cc2ccccc2N1C(=O)CSc1nnc(-c2ccc(S(=O)(=O)N3CCCC3)cc2)n1C` (stereo unspecified), the inhibition is -5.8%.

In the case of `Cc1cc(C)n2nc(SCC(=O)NC(=O)NCc3ccco3)nc2n1`, the inhibition is -9.4%.

For the molecule `O=C(O)C1C2C=CC(O2)C1C(=O)NCCc1cccc(Cl)c1` (stereo unspecified), the inhibition was -9.5%.

Take `COc1cccc(N(C(=O)C2COc3ccccc3O2)C(C(=O)NC2CCCCC2)c2ccc(O)cc2)c1` (stereo unspecified): the inhibition is 0.9%.

`CC(C)OC(=O)Cn1nc(C(F)(F)F)c2c1CCCC2`: the inhibition was 0.5%.

For `Cc1cc2c(cc1C)[n+](C)cn2CC(O)COCC1CC=CCC1` (stereo unspecified), the inhibition was -9.6%.

Turning to `COc1ccc(-c2nc(CN3CCN(c4ncccn4)CC3)c(C)o2)cc1C`, the inhibition is -13.8%.

Regarding `O=C(NNC(=S)NC1CCCCC1)c1ccccc1Cl`, the inhibition is -122%.

With `CC1=NN(c2ccccc2)C(=O)C1C(=O)c1ccc([N+](=O)[O-])cc1` (stereo unspecified), the inhibition was -4.4%.

Consider `COc1ccccc1Oc1nc(-c2cccnc2)nc2ccccc12`, for which the inhibition was -4.1%.

For the molecule `O=C(CO/N=C/c1ccc(OC(F)F)cc1)NCc1ccc(F)cc1`, the inhibition is 2.4%.

Consider `C=CCN(Cc1nc(-c2cc(OC)c3c(c2)OCO3)oc1C)C1CCS(=O)(=O)C1` (stereo unspecified), for which the inhibition was -9.3%.

For `O=C(CN1CCSCC1)N/N=C/c1ccc(Cl)cc1`, the inhibition is -4.4%.

Regarding `CC1CCN(CC(=O)c2c[nH]c3ccccc23)CC1`, the inhibition was -9.1%.

Turning to `NS(=O)(=O)c1ccc(NC(=S)NC(=O)c2cccnc2)cc1`, the inhibition is -3.6%.

As for `CCn1c(SCC(=O)Nc2nccs2)nnc1-c1ccco1`, the inhibition was 37.9%.

With `S=c1[nH]nc2c3c4c(sc3ncn12)CCCC4`, the inhibition was 58% (active).

In the case of `O=C(C(=O)N1CCc2ccccc2C1)N1CCc2ccccc2C1`, the inhibition is -5.7%.

As for `CCCN(CC1COc2ccccc2O1)C(=S)Nc1ccc(C)cc1` (stereo unspecified), the inhibition was -16%.

For the molecule `NS(=O)(=O)c1ccc(CNC(=O)c2ccc(Cl)cc2[N+](=O)[O-])cc1`, the inhibition was -22.8%.

With `COC(=O)C1=CN(Cc2ccc(OC)c(OC)c2)C=C(C(=O)OC)C1c1cccs1`, the inhibition is -7.4%.

Take `CCOc1ccc(C(c2c(C)[nH][nH]c2=O)c2c(C)[nH][nH]c2=O)cc1OCC`: the inhibition was 58.2% (active).

With `COc1ccc(-c2[nH]ncc2CN(Cc2nccn2C)C(C)C)cc1F`, the inhibition is -9.7%.

In the case of `C=CCn1c(CCNC(=O)c2cccs2)n[nH]c1=S`, the inhibition was -3.9%.

`S=c1[nH]nc(-c2ccco2)n1/N=C/c1ccc(Br)s1`: the inhibition is 58.4% (active).

As for `COc1ccc(Cn2c(-c3ccc(Cl)cc3)c[n+]3ccccc23)cc1`, the inhibition was -2.5%.

On to `CC(C)C(=O)Nc1ccc2c3c(cccc13)CC2`, for which the inhibition is -18%.

For `N#C/C=C(/c1ccc(F)cc1)N1CCOCC1`, the inhibition is -8.3%.

In the case of `CCOC(=O)c1c(NC(=O)C2CCN(S(=O)(=O)c3ccc(Cl)cc3)CC2)sc2c1CCCC2`, the inhibition was -6%.

On to `Cc1ccc(C(=O)OC2CCCN(C)C2)cc1` (stereo unspecified), for which the inhibition is -10.2%.

Turning to `CCN1CCN(c2ccc(NC(=O)c3cnccn3)cc2)CC1`, the inhibition was -10.4%.

For the molecule `Cc1cc(NC(=O)CN2C(=O)NC(C)(CCc3ccccc3)C2=O)no1` (stereo unspecified), the inhibition was -3%.

On to `COC(=O)[C@H]1Cc2cnoc2C[C@]1(C)C(=O)O`, for which the inhibition was -8%.

For the molecule `CC(=O)c1ccc(NC(=O)CSC(=S)N2CCCC2)cc1`, the inhibition was -5.7%.

For `COc1ccc(NS(=O)(=O)c2cc(NC(=O)/C=C/c3cc(OC)c(OC)c(OC)c3)ccc2N2CCCCC2)cc1`, the inhibition was -3.9%.

As to `CN(C)CCCN1C(=O)CSC1c1ccc([N+](=O)[O-])cc1` (stereo unspecified), the inhibition is -4.5%.

For `COCc1[nH]nc2c1C(C1C=CCCC1)C(C#N)=C(N)O2` (stereo unspecified), the inhibition is 14.2%.

For the molecule `Cc1noc(/C=C/N(C)C)c1S(=O)(=O)N1CCCC(C(=O)NCc2ccco2)C1` (stereo unspecified), the inhibition was -12%.

For the molecule `CN(Cc1cc2cc(F)ccc2[nH]1)Cc1nc(-c2cnccn2)no1`, the inhibition was -8.7%.

With `CC(NC(=O)C(=O)N/N=C/c1ccc(Cl)cc1)c1ccccc1` (stereo unspecified), the inhibition is 3.3%.

As to `CCOC(=O)c1cc2c(=O)[nH]c(C(Cl)(Cl)Cl)nc2o1`, the inhibition was -11%.

For the molecule `COc1ccc(-c2[nH]ncc2CN(C)Cc2cc(C)[nH]n2)c(F)c1`, the inhibition is 46.2%.

As to `CC(C)(C)C1CCC(=NNC(=O)c2cc(-c3ccccc3)n[nH]2)CC1` (stereo unspecified), the inhibition was 62.6% (active).

For the molecule `Cc1ccccc1NC(=O)c1nn(-c2ccc(F)c(F)c2)ccc1=O`, the inhibition is -8.3%.

Turning to `CCOC(=O)NC(=O)C(=CNc1cccc(OC)c1)C(=O)NC(=O)OCC`, the inhibition is -10.1%.

In the case of `COc1ccccc1NC(=O)C1=C(C)Nc2nc3ccccc3n2C1c1cccs1` (stereo unspecified), the inhibition was -6.2%.

Take `C/C(CC(=O)Nc1ccc(Cl)cc1)=N\NC(=O)C(=O)NCCO`: the inhibition was -12.4%.

With `COc1ccccc1C1=Nc2cccc3cccc(c23)N1`, the inhibition was -4.6%.

As to `CCOc1cc(N2CCOCC2)c(OCC)cc1NC(=O)c1ccc(C)s1`, the inhibition was -8.9%.

`Cc1cs/c(=N\N=C\c2ccc(O)cc2)n1Cc1ccco1`: the inhibition was -18.1%.

Consider `CCCCOc1ccc(N(CC(=O)NC(C)C)C(=O)CCC(=O)Nc2ccccn2)cc1`, for which the inhibition is -3.6%.

Turning to `CCC(C)NC(=O)CSC1=Nc2ccccc2C2=NC(CCC(=O)NCc3ccco3)C(=O)N12` (stereo unspecified), the inhibition is -11%.

`Cc1ccc(S(=O)(=O)N2CCC(C(=O)N[C@@H](C)C(=O)NCc3ccco3)CC2)cc1`: the inhibition is -10%.

Take `Cc1ccc(S(=O)(=O)N2CCN(C(=O)c3cccs3)CC2)cc1`: the inhibition is -7.6%.

As for `O=C(NCc1ccccc1)C1CCCN(S(=O)(=O)c2cccs2)C1` (stereo unspecified), the inhibition was -5.5%.

For `CN(C)C(=O)c1nc2ccc(Cl)cn2c1CN1CCN(c2ncccn2)CC1`, the inhibition was -12.2%.

Consider `CC(=O)c1cnc(-c2ccccc2)s1`, for which the inhibition is -4%.

With `CC(O)CNCCOc1cccc(Oc2ccccc2)c1` (stereo unspecified), the inhibition is -10.9%.

For the molecule `O=C(COC(=O)/C=C/c1cn(-c2ccccc2)nc1-c1cccnc1)Nc1ccc(Cl)cc1Cl`, the inhibition was -8.8%.
